According to the supplement of paper PMC6805474:

How the values were obtained:
[1] = system: Schistosoma mansoni schistosomula (NMRI); assay: phenotypic severity score (0-4); higher = more antischistosomal effect, active = 2 or more; settings: 10 µM
[2] = system: Schistosoma mansoni schistosomula (Liberian); assay: drug effect (1 - score/DMSO control score) (fraction); higher = more antischistosomal effect, active = 0.5 or more; extreme values may be limits of the assay; settings: 10 µM
Outline: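 A plate was valid only if its 0.1% DMSO wells averaged a score of at least 2. Those wells ran beside duplicate wells in which 50 Liberian-strain Schistosoma mansoni schistosomula each, transformed mechanically from cercariae and pre-incubated at least 12 h, met 10 µM compound in Medium 199 with 5% FCS at 37 °C, 5% CO2. Scoring was visual at 10× at 24, 48 and 72 h, from 3 (normal) to 0 (dead) in quarter-point steps. Drug effect was derived from the mean test-well score against the mean DMSO-well score, with negatives set to zero.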

[3] = system: Schistosoma mansoni schistosomula (LE); assay: XTT viability relative to DMSO control; higher = more viable (less active); settings: 72 h; 10 µM
Description: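 XTT/PMS was then added for a further 24 h (72 h total) and A450 was read. % viability = (sample - heat-killed control)/(DMSO control - heat-killed control) x 100, from duplicate wells in two independent experiments.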
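Throughout, for phenotypic severity score (0-4): visual microscopic scoring of shape, motility and density changes versus 0.5% DMSO solvent controls, one point per descriptor, degeneracy or death scored 4, mean of duplicate wells.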

Row | Compound | phenotypic severity score ([1]; 24 h) | phenotypic severity score ([1]; 48 h) | phenotypic severity score ([1]; 72 h) | drug effect ([2]; 24 h) | drug effect ([2]; 48 h) | drug effect ([2]; 72 h) | XTT viability [3]
1 | O=C(C(Cc1c[nH]c2ccccc12)NS(=O)(=O)c1ccc(Cl)cc1)N1CCCCC1 (stereo not drawn) | 0 (inactive) | 0 (inactive) | 0 (inactive) | 0.05 (inactive) | 0.0811 (inactive) | 0.111 (inactive) | 
2 | CNCCC(Oc1ccc(C(F)(F)F)cc1)c1ccccc1 (stereo not drawn) | 0 (inactive) | 0 (inactive) | 0 (inactive) | 0.05 (inactive) | 0.0811 (inactive) | 0.333 (inactive) | 
3 | CCOc1ccc2cc(-c3nn(CC4CCN(C)CC4)c4ncnc(N)c34)ccc2c1 | 0 (inactive) | 0 (inactive) | 0 (inactive) | 0.1 (inactive) | 0.167 (inactive) | 0.389 (inactive) | 
4 | O=C(Nc1cnc2ccccc2c1)c1cccc(-n2cnnn2)c1 | 0 (inactive) | 0 (inactive) | 0 (inactive) | < 0 (inactive) | < 0 (inactive) | 0.0303 (inactive) | 
5 | COc1cc(CN2CCC3(C=Cc4ccccc43)CC2)cc2c1OCO2 | 1 (inactive) | 1 (inactive) | 0 (inactive) | 0.1 (inactive) | 0.135 (inactive) | 0.273 (inactive) | 
6 | N=C(N)c1ccc(-c2cc(-c3ccccc3)on2)cc1 | 2 (active) | 1 (inactive) | 0 (inactive) | 0.182 (inactive) | 0.65 (active) | 0.455 (inactive) | 
7 | O=C(NCCc1ccccc1)c1cc(-c2cccnc2)cnc1NCC1CC1 | 0 (inactive) | 2 (active) | 0 (inactive) | 0.2 (inactive) | 0.514 (active) | 0.576 (active) | 
8 | CC(C)(C(=O)Nc1ccc(F)cc1)n1cc(-c2ccccc2F)cn1 | 0 (inactive) | 0 (inactive) | 0 (inactive) | 0.135 (inactive) | 0.111 (inactive) | < 0 (inactive) | 
9 | CC(=O)Nc1ccc(-c2noc(CC3CCCN(Cc4cccc(F)c4C)C3)n2)cc1 (stereo not drawn) | 0 (inactive) | 0 (inactive) | 0 (inactive) | 0.1 (inactive) | 0.0556 (inactive) | 0.188 (inactive) | 
10 | COc1cc(C2=NCCN2)cc2cc(-c3ccc(C4=NCCN4)cc3)oc12 | 0 (inactive) | 0 (inactive) | 0 (inactive) | 0.1 (inactive) | 0.027 (inactive) | 0.0303 (inactive) | 
11 | CCC(NC(=O)c1ccccc1NC(=O)c1ccc(C)cc1)C(=O)OC (stereo not drawn) | 0 (inactive) | 1 (inactive) | 1 (inactive) | 0.2 (inactive) | 0.167 (inactive) | 0.25 (inactive) | 
12 | O=C(Nc1ccc(C(F)(F)F)c(C(F)(F)F)c1)c1cc(Cl)ccc1O | 4 (active) | 4 (active) | 4 (active) | 1 (active) | 1 (active) | 1 (active) | 
13 | Cc1nnc(NCc2cccc(Cl)c2)c2ccccc12 | 0 (inactive) | 0 (inactive) | 0 (inactive) | < 0 (inactive) | 0.25 (inactive) | 0.127 (inactive) | 
14 | CC(C)(C)C1CCC(CC2=C(O)C(=O)c3ccccc3C2=O)CC1 (stereo not drawn) | 3 (active) | 2 (active) | 2 (active) | 0.2 (inactive) | 0.189 (inactive) | 0.278 (inactive) | 
15 | CO[C@H]1/C=C/O[C@@]2(C)Oc3c(C)c(O)c4c(O)c(/c(=C/NN5CCN(C)CC5)c(O)c4c3C2=O)=N\C(=O)/C(C)=C\C=C/[C@H](C)[C@H](O)[C@@H](C)[C@@H](O)[C@@H](C)[C@H](OC(C)=O)[C@@H]1C | 0 (inactive) | 0 (inactive) | 0 (inactive) | 0.0455 (inactive) | 0.05 (inactive) | 0.105 (inactive) | 
16 | c1csc(-c2cnc3sc(NCC4CCOCC4)nn23)c1 | 0 (inactive) | 0 (inactive) | 0 (inactive) | 0.182 (inactive) | 0.55 (active) | 0.345 (inactive) | 
17 | COc1ccc(OC(C)C(=O)Nc2ccc(Cl)cc2C)cc1 (stereo not drawn) | 0 (inactive) | 0 (inactive) | 0 (inactive) | 0.182 (inactive) | 0.35 (inactive) | 0.345 (inactive) | 
18 | c1ccc(Oc2ccc(-c3cc(N4CCOCC4)[nH]n3)cc2)cc1 | 0 (inactive) | 0 (inactive) | 0 (inactive) | 0.15 (inactive) | 0.297 (inactive) | 0.152 (inactive) | 
19 | COc1cc(-c2cc(-c3ccc(S(C)(=O)=O)cc3)cnc2N)ccc1O | 2 (active) | 1 (inactive) | 1 (inactive) | 0.1 (inactive) | 0.189 (inactive) | 0.152 (inactive) | 
20 | O=C1COCc2ccc(Br)cc2N1Cc1ccc(C(F)(F)F)cc1 | 0 (inactive) | 0 (inactive) | 0 (inactive) | 0.297 (inactive) | 0.389 (inactive) | 0.438 (inactive) | 
21 | Cc1ccccc1CN1CCC(O)(c2ccc(Cl)c(C(F)(F)F)c2)CC1 | 2 (active) | 0 (inactive) | 1 (inactive) | 0.1 (inactive) | 0.0556 (inactive) | 0.188 (inactive) | 
22 | CC(C)C(Oc1cccc2ccccc12)C(=O)O (stereo not drawn) | 0 (inactive) | 0 (inactive) | 0 (inactive) | < 0 (inactive) | < 0 (inactive) | 0.0556 (inactive) | 
23 | CCC(C)NC(=O)c1ccc(NC(=O)C2(c3ccccc3)CCCC2)cc1 (stereo not drawn) | 0 (inactive) | 0 (inactive) | 0 (inactive) | 0.05 (inactive) | 0.027 (inactive) | 0.0303 (inactive) | 
24 | CCc1nc2ccccc2n1CC(O)COc1cc(C)ccc1Cl (stereo not drawn) | 0 (inactive) | 0 (inactive) | 0 (inactive) | 0.0909 (inactive) | 0.25 (inactive) | 0.236 (inactive) | 
25 | Cc1ccc(S(=O)(=O)n2cc(-c3ccnc(N)c3)c3cc(Br)cnc32)cc1 | 2 (active) | 3 (active) | 3 (active) | 0.45 (inactive) | 0.568 (active) | 0.515 (active) | 
26 | Cc1cc(NCC(C)C)c2n[nH]c(-c3ccccc3)c2n1 | 0 (inactive) | 0 (inactive) | 0 (inactive) | 0.105 (inactive) | 0.111 (inactive) | 0.0625 (inactive) | 
27 | CCCc1ccc(S(=O)(=O)Nc2ccc(CN3CCN(CC4CC4)CC3)cc2)cc1 | 0 (inactive) | 0 (inactive) | 0 (inactive) | 0.15 (inactive) | 0.167 (inactive) | 0.375 (inactive) | 108%
28 | CC[P](CC)(CC)=[Au][S][C@H]1O[C@@H](COC(C)=O)[C@H](OC(C)=O)[C@@H](OC(C)=O)[C@@H]1OC(C)=O | 4 (active) | 4 (active) | 4 (active) | 1 (active) | 1 (active) | 1 (active) | 
29 | Clc1ccc(-n2cc(COc3ccnc4ccccc34)nn2)cc1 | 0 (inactive) | 0 (inactive) | 0 (inactive) | 0.105 (inactive) | 0.389 (inactive) | 0.312 (inactive) | 103%
30 | N=C(N)c1ccc(OCCCCCOc2ccc(C(=N)N)cc2)cc1 | 0 (inactive) | 0 (inactive) | 0 (inactive) | < 0 (inactive) | < 0 (inactive) | < 0 (inactive) | 81.9%
